Measurements published in the supplement of paper PMC10849652.
About 8,800 targets were measured; listed, in parts, are those with a hit and a random draw of the rest. About 0.5% of all pairs of compound and target were hits.

Key:
Assay in all cases: log2 fold change, soluble protein after heating vs DMSO (PISA); higher = thermal stabilisation; K562 lysate, 10 uM; active = over 0.2 and 3.5 SD of the protein, either way, in both replicates (recomputed)
alvocidib = compound: CN1CC[C@H](c2c(O)cc(O)c3c(=O)cc(-c4ccccc4Cl)oc23)[C@H](O)C1 [alvocidib]
Summary of the method: (§1)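 A 30 min treatment with 10 μM compound was applied to crude K562 extract at 1 mg/mL protein in PBS pH 7.4 with 1 mM MgCl2. Heating for 3 min spanned 48°C-58°C, after which aliquots were pooled, adjusted to 0.5% NP-40 at 4°C and spun at 21,000xg for 90 min. TMTpro 16plex LC-MS/MS of the supernatant, with channel sums equalised, gave values recorded as log-two fold change in thermal stability against solvent controls, from duplicates.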

Tubastatin A = compound: CN1CCc2c(c3ccccc3n2Cc2ccc(C(=O)NO)cc2)C1 [Tubastatin A]
Summary of the method: as §1

[1] = compound: CNC(=O)C1=CC=CC=C1NC2=NC(=NC=C2Cl)NC3=C(C=C(C=C3)N4CCOCC4)OC
Summary of the method: as §1

defactinib = compound: CNC(=O)c1ccc(Nc2ncc(C(F)(F)F)c(NCc3nccnc3N(C)S(C)(=O)=O)n2)cc1 [defactinib]
Summary of the method: as §1

[2] = compound: CNc1nc(-c2ccc3c(N)n[nH]c3c2)cc(N2C[C@@H](C(=O)NC3CCCCC3)CC[C@H]2C)n1
Summary of the method: as §1

encorafenib = compound: COC(=O)N[C@@H](C)CNc1nccc(-c2cn(C(C)C)nc2-c2cc(Cl)cc(NS(C)(=O)=O)c2F)n1 [encorafenib]
Summary of the method: as §1

[3] = compound: COC(=O)[C@H](CCSC)NC(=O)C1=C(C=C(C=C1)NC[C@H](CS)N)C2=CC=CC=C2
Summary of the method: as §1

alisertib = compound: COc1cc(Nc2ncc3c(n2)-c2ccc(Cl)cc2C(c2c(F)cccc2OC)=NC3)ccc1C(=O)O [alisertib]
Summary of the method: as §1

[4] = compound: COc1cc2nc(-c3cc(F)ccc3O)nc(N[C@@H]3CNC[C@H]3C(C)(C)O)c2cc1OC
Summary of the method: as §1

gefitinib = compound: COc1cc2ncnc(Nc3ccc(F)c(Cl)c3)c2cc1OCCCN1CCOCC1 [gefitinib]
Summary of the method: as §1

lapatinib = compound: CS(=O)(=O)CCNCc1ccc(-c2ccc3ncnc(Nc4ccc(OCc5cccc(F)c5)c(Cl)c4)c3c2)o1 [lapatinib]
Summary of the method: as §1

pictilisib = compound: CS(=O)(=O)N1CCN(Cc2cc3nc(-c4cccc5[nH]ncc45)nc(N4CCOCC4)c3s2)CC1 [pictilisib]
Summary of the method: as §1

crizotinib = compound: C[C@@H](Oc1cc(-c2cnn(C3CCNCC3)c2)cnc1N)c1c(Cl)ccc(F)c1Cl [crizotinib]
Summary of the method: as §1

[5] = compound: C[C@H](C1=CC=C(C=C1)C(=O)NC2=C3C=CNC3=NC=C2)N
Summary of the method: as §1

duvelisib = compound: C[C@H](Nc1ncnc2nc[nH]c12)c1cc2cccc(Cl)c2c(=O)n1-c1ccccc1 [duvelisib]
Summary of the method: as §1

gandotinib = compound: Cc1cc(Nc2cc(CN3CCOCC3)c3nc(C)c(Cc4ccc(Cl)cc4F)n3n2)n[nH]1 [gandotinib]
Summary of the method: as §1

tozasertib = compound: Cc1cc(Nc2cc(N3CCN(C)CC3)nc(Sc3ccc(NC(=O)C4CC4)cc3)n2)n[nH]1 [tozasertib]
Summary of the method: as §1

doramapimod = compound: Cc1ccc(-n2nc(C(C)(C)C)cc2NC(=O)Nc2ccc(OCCN3CCOCC3)c3ccccc23)cc1 [doramapimod]
Summary of the method: as §1

bafetinib = compound: Cc1ccc(NC(=O)c2ccc(CN3CC[C@H](N(C)C)C3)c(C(F)(F)F)c2)cc1Nc1nccc(-c2cncnc2)n1 [bafetinib]
Summary of the method: as §1

[6] = compound: Cc1cccc(CC(=O)N2CCc3c2ccc(-c2cn(C)c4ncnc(N)c24)c3F)n1
Summary of the method: as §1

Measured: log2 fold change

HAUS3 (UniProt Q68CZ6)
inactive: alvocidib -0.022 | Tubastatin A -0.159 | [1] 0.043 | defactinib -0.023 | [2] -0.021 | encorafenib 0.026 | [3] 0.065 | alisertib 0.014 | [4] 0.003 | gefitinib -0.011 | lapatinib -0.011 | pictilisib -0.001 | crizotinib -0.084 | [5] 0.013 | duvelisib -0.042 | gandotinib -0.059 | tozasertib 0.014 | doramapimod -0.034 | bafetinib -0.11 | [6] 0.079

HMGN5 (UniProt P82970)
UniProt P82970, sequence (P82970 whole entry, looked up): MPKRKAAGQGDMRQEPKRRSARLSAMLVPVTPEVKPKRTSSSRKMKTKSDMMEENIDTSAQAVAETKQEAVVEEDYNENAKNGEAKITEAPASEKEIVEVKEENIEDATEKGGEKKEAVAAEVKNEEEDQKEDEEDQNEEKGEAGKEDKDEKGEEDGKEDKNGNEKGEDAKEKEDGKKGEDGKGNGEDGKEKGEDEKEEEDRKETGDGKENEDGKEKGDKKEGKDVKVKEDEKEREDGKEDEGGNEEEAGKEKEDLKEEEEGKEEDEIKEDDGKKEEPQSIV
inactive: alvocidib 0.04 | Tubastatin A 0.045 | [1] -0.029 | defactinib 0.051 | [2] 0.018 | encorafenib -0.029 | [3] -0.023 | alisertib -0.036 | [4] 0.006 | gefitinib -0.028 | lapatinib -0.058 | pictilisib 0.032 | crizotinib 0.046 | [5] 0.239 | duvelisib 0.018 | gandotinib -0.081 | tozasertib 0.02 | doramapimod -0.066 | bafetinib 0.013 | [6] -0.184

H2AFY (UniProt O75367)
UniProt O75367, sequence (O75367 whole entry, looked up): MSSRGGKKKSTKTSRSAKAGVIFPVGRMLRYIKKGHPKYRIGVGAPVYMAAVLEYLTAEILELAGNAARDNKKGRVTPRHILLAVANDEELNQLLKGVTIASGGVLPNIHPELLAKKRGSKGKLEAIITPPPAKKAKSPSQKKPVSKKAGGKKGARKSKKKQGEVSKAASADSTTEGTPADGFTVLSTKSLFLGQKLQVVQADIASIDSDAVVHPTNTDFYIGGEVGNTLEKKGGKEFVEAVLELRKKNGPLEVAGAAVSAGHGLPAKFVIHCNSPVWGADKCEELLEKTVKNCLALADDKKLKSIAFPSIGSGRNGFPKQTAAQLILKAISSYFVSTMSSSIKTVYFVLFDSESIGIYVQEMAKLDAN
active: [2] 0.329
inactive: alvocidib -0.034 | Tubastatin A 0.079 | [1] -0.026 | defactinib 0.106 | encorafenib 0.094 | [3] 0.014 | alisertib 0.001 | [4] 0 | gefitinib 0 | lapatinib -0.021 | pictilisib 0.036 | crizotinib 0.051 | [5] -0.135 | duvelisib 0.01 | gandotinib 0.084 | tozasertib -0.108 | doramapimod -0.138 | bafetinib -0.011 | [6] 0.049

IMMT (UniProt Q16891)
inactive: alvocidib 0.031 | Tubastatin A -0.079 | [1] -0.03 | defactinib 0.019 | [2] -0.041 | encorafenib 0.014 | [3] -0.045 | alisertib 0.034 | [4] -0.145 | gefitinib -0.022 | lapatinib -0.058 | pictilisib 0.001 | crizotinib -0.049 | [5] -0.006 | duvelisib -0.039 | gandotinib -0.134 | tozasertib 0.02 | doramapimod 0.011 | bafetinib -0.053 | [6] 0.023

GNL3 (UniProt Q9BVP2)
UniProt Q9BVP2, sequence (Q9BVP2 whole entry, looked up): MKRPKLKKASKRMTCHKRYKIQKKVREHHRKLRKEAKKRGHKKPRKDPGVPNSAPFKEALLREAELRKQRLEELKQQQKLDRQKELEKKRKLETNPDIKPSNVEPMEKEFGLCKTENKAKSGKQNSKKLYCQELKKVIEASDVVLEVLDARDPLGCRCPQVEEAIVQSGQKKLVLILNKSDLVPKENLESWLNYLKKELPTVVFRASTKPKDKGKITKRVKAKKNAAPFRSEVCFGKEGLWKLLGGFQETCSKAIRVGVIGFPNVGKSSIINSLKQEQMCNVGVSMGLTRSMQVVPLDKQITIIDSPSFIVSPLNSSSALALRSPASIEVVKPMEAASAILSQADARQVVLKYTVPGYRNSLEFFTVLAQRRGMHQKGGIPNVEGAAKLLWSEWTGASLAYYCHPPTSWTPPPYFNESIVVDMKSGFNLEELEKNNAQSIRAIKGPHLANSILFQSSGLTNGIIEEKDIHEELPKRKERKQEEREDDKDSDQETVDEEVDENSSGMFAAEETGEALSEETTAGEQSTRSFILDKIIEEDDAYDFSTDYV
active: [3] 0.252
inactive: alvocidib 0.023 | Tubastatin A 0.008 | [1] 0.055 | defactinib -0.002 | [2] 0.038 | encorafenib 0.014 | alisertib -0.006 | [4] 0.033 | gefitinib -0.029 | lapatinib -0.058 | pictilisib -0.018 | crizotinib -0.134 | [5] 0.097 | duvelisib 0.004 | gandotinib -0.115 | tozasertib -0.013 | doramapimod 0.039 | bafetinib -0.128 | [6] -0.031

HMGCS1 (UniProt Q01581)
UniProt Q01581, sequence (Q01581 whole entry, looked up): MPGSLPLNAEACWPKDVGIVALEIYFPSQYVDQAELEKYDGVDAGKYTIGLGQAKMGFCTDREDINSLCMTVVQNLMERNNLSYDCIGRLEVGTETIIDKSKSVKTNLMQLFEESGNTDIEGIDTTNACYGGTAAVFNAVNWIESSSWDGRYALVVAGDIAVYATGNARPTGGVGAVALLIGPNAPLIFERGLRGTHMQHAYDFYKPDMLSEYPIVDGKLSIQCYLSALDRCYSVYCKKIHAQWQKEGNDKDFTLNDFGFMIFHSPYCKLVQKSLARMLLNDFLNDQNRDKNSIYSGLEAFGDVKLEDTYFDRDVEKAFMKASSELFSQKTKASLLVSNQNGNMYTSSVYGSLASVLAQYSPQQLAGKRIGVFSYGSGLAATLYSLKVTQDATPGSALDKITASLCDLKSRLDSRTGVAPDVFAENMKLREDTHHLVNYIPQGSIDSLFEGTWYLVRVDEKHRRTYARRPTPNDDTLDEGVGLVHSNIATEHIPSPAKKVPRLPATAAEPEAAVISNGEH
inactive: alvocidib 0.021 | Tubastatin A -0.073 | [1] 0.004 | defactinib -0.011 | [2] 0.006 | encorafenib -0.021 | [3] 0.078 | alisertib 0.012 | [4] -0.002 | gefitinib 0.013 | lapatinib 0.077 | pictilisib 0.018 | crizotinib 0.001 | [5] -0.031 | duvelisib 0.003 | gandotinib 0.006 | tozasertib -0.006 | doramapimod 0.036 | bafetinib 0.013 | [6] -0.004

IGF2BP3 (UniProt O00425)
inactive: alvocidib 0.012 | Tubastatin A -0.147 | [1] -0.022 | defactinib -0.028 | [2] -0.016 | encorafenib -0.022 | [3] 0.218 | alisertib 0.006 | [4] -0.003 | gefitinib -0.017 | lapatinib 0.013 | pictilisib -0.038 | crizotinib -0.031 | [5] -0.032 | duvelisib 0.017 | gandotinib -0.04 | tozasertib 0.001 | doramapimod -0.006 | bafetinib -0.045 | [6] 0.053

INPP4A (UniProt Q96PE3)
inactive: alvocidib -0.032 | Tubastatin A -0.051 | [1] 0.033 | defactinib 0.046 | [2] 0.009 | encorafenib 0.01 | [3] -0.019 | alisertib -0.026 | [4] 0.01 | gefitinib -0.033 | lapatinib -0.028 | pictilisib -0.116 | crizotinib -0.024 | [5] -0.086 | duvelisib 0.025 | gandotinib 0.003 | tozasertib 0.065 | doramapimod 0.014 | bafetinib 0.132 | [6] 0.128

HECTD4 (UniProt J3KPF0)
inactive: alvocidib -0.027 | Tubastatin A -0.075 | [1] 0.001 | defactinib 0.012 | [2] -0.017 | encorafenib -0.072 | [3] 0.146 | alisertib 0.013 | [4] 0.045 | gefitinib -0.043 | lapatinib -0.024 | pictilisib -0.043 | crizotinib -0.127 | [5] -0.005 | duvelisib -0.004 | gandotinib -0.024 | tozasertib 0.01 | doramapimod -0.002 | bafetinib -0.083 | [6] 0.101

HLCS (UniProt P50747)
inactive: alvocidib -0.015 | Tubastatin A 0.036 | [1] 0.018 | defactinib 0.017 | [2] 0.025 | encorafenib 0.003 | [3] 0.053 | alisertib -0.01 | [4] 0.038 | gefitinib 0.013 | lapatinib -0.026 | pictilisib -0.022 | crizotinib -0.009 | [5] 0.199 | duvelisib 0.016 | gandotinib -0.002 | tozasertib 0.006 | doramapimod 0.026 | bafetinib -0.045 | [6] -0.007

HMGB2 (UniProt P26583)
UniProt P26583, sequence (P26583 whole entry, looked up): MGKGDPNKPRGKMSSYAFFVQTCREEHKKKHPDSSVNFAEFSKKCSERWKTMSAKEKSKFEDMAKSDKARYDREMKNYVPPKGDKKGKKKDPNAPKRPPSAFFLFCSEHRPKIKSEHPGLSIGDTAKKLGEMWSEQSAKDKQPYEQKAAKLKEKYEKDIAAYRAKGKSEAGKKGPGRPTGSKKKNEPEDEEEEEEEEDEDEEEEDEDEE
active: [5] 0.266 | [6] -0.244
inactive: alvocidib 0.134 | Tubastatin A 0.027 | [1] 0.023 | defactinib 0.003 | [2] 0.016 | encorafenib -0.006 | [3] -0.081 | alisertib -0.044 | [4] -0.022 | gefitinib -0.028 | lapatinib 0.006 | pictilisib 0.021 | crizotinib 0.052 | duvelisib -0.01 | gandotinib -0.16 | tozasertib -0.022 | doramapimod -0.088 | bafetinib 0.14

GTF2A1 (UniProt P52655)
UniProt P52655, sequence (P52655 whole entry, looked up): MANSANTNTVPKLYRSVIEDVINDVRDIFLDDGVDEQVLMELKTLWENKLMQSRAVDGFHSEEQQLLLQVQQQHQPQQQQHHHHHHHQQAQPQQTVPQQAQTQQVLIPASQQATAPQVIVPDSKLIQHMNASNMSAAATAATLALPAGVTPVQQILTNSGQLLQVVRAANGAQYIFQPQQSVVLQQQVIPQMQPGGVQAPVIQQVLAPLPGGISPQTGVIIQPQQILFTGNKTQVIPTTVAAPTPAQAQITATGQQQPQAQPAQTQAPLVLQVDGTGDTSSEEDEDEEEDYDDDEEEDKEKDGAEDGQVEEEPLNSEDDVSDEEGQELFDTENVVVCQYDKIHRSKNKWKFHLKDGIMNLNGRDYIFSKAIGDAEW
inactive: alvocidib 0.165 | Tubastatin A 0.006 | [1] -0.047 | defactinib 0.033 | [2] 0.048 | encorafenib -0.005 | [3] -0.026 | alisertib -0.029 | [4] -0.024 | gefitinib 0.008 | lapatinib 0.034 | pictilisib 0.011 | crizotinib 0.055 | duvelisib 0.009 | gandotinib -0.141 | tozasertib 0.064 | doramapimod 0.028 | bafetinib 0.026 | [6] -0.111
active: [5] 0.327

KARS1 (UniProt Q15046)
UniProt Q15046, sequence (Q15046 whole entry, looked up): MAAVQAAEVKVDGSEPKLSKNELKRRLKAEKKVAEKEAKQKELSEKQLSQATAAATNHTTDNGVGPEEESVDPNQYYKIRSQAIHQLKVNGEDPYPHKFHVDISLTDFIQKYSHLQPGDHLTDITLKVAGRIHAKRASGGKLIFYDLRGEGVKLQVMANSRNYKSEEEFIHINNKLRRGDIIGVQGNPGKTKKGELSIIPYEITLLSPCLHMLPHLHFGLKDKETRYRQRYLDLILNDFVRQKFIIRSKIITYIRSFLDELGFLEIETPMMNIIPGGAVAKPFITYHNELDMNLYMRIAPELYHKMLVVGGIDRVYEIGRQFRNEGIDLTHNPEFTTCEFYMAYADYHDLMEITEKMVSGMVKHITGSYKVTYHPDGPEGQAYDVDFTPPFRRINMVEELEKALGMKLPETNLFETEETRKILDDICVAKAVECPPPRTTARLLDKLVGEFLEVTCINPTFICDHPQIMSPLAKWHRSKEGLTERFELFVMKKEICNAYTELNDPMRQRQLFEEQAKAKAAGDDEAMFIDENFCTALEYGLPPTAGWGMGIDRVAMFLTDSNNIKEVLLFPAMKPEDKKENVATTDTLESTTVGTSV
inactive: alvocidib 0.027 | Tubastatin A -0.01 | [1] -0.037 | defactinib 0 | [2] -0.035 | encorafenib -0.028 | alisertib 0.012 | [4] -0.011 | gefitinib -0.022 | lapatinib -0.002 | pictilisib 0 | crizotinib 0.003 | [5] 0.036 | duvelisib 0.004 | gandotinib -0.082 | tozasertib 0.025 | doramapimod 0.007 | bafetinib -0.025 | [6] -0.026
active: [3] 0.379

HEATR3 (UniProt Q7Z4Q2)
inactive: alvocidib 0.007 | Tubastatin A -0.129 | [1] 0.02 | defactinib 0.012 | [2] 0 | encorafenib 0.014 | [3] 0.116 | alisertib 0.018 | [4] -0.046 | gefitinib 0.003 | lapatinib -0.003 | pictilisib 0 | crizotinib -0.074 | [5] -0.006 | duvelisib -0.005 | gandotinib -0.078 | tozasertib -0.021 | doramapimod 0.027 | bafetinib -0.064 | [6] 0.031

KBTBD4 isoform 2 (UniProt Q9NVX7)
UniProt Q9NVX7, sequence (Q9NVX7 whole entry, looked up): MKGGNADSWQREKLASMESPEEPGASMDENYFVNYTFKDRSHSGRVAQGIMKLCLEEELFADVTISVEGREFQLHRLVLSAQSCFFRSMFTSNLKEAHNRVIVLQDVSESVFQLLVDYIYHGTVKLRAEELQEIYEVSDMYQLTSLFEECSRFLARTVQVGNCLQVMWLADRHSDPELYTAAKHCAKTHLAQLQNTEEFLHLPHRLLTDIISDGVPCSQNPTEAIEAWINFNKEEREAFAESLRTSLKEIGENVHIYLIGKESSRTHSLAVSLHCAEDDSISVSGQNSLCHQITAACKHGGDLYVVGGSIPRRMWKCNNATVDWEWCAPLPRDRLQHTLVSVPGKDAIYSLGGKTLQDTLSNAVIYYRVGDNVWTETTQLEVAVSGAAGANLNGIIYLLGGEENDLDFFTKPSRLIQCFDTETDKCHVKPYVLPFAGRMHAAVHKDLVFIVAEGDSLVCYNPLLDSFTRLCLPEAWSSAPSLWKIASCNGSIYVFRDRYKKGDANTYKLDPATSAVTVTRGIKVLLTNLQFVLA
inactive: alvocidib -0.064 | Tubastatin A -0.048 | [1] -0.016 | defactinib 0.024 | [2] 0.193 | encorafenib 0.048 | [3] -0.08 | alisertib -0.098 | [4] -0.046 | gefitinib 0.121 | lapatinib 0.03 | pictilisib -0.015 | crizotinib -0.038 | [5] -0.075 | duvelisib 0.056 | gandotinib 0.109 | tozasertib -0.068 | doramapimod -0.023 | bafetinib -0.013 | [6] 0.047

KDM5C (UniProt P41229)
UniProt P41229, sequence (P41229 whole entry, looked up): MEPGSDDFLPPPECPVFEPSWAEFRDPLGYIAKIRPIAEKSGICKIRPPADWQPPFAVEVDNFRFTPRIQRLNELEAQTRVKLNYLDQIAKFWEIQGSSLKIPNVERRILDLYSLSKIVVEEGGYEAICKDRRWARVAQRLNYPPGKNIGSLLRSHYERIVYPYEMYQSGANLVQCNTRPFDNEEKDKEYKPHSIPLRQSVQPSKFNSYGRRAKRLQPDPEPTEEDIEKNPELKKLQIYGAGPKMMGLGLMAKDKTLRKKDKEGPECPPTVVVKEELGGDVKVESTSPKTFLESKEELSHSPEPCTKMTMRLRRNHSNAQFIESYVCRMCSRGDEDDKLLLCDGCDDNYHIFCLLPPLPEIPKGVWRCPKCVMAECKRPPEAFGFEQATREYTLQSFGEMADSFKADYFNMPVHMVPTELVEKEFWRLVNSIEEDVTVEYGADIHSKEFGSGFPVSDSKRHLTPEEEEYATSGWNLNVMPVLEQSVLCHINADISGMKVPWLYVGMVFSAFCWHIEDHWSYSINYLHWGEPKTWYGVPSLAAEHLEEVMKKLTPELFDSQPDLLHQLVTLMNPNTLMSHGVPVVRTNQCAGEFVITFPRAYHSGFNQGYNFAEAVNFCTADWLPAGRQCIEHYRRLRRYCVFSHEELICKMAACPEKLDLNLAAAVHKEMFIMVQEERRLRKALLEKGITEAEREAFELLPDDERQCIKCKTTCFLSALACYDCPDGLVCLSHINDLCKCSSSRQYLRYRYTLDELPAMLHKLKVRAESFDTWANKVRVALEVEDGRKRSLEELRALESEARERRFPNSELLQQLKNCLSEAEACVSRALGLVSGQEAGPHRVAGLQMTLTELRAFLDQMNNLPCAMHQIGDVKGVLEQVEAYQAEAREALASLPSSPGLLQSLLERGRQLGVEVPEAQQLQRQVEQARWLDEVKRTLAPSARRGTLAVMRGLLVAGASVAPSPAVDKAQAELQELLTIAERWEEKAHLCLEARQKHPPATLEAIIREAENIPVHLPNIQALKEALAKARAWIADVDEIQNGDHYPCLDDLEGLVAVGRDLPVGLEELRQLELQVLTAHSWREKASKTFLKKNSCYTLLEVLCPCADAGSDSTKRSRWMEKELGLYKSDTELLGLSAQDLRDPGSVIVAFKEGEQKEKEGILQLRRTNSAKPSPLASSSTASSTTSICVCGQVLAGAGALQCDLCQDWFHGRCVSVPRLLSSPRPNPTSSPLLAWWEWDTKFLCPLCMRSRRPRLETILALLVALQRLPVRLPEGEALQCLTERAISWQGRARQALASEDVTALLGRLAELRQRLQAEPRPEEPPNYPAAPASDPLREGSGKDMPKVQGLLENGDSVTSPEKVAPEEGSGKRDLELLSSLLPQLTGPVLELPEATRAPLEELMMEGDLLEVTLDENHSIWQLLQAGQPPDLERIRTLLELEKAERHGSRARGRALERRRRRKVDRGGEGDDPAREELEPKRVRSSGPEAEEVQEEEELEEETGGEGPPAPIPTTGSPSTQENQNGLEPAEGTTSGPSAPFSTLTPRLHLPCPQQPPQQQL
inactive: alvocidib -0.02 | Tubastatin A -0.115 | [1] 0.059 | defactinib -0.009 | [2] 0.04 | encorafenib -0.018 | [3] 0.176 | alisertib -0.01 | [4] 0.09 | gefitinib -0.013 | lapatinib -0.085 | pictilisib -0.071 | crizotinib -0.043 | [5] 0.034 | duvelisib -0.001 | gandotinib -0.135 | tozasertib 0.016 | doramapimod 0.04 | bafetinib -0.061 | [6] 0.001
